Assay outcomes: PubChem BioAssay, several laboratories
This is a sample that favours compounds with a hit; in the whole collection about 2.2% have one here.
M1 ag parental: nonselective activator or artifact in parental CHO-K1 cells. Fluo-8 calcium fluorescence; scaled to maximal ATP response, vehicle zero. activation, % at 3 µM. 360,000 tested, 0.48% active; in the data active means activation above about 15%;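 further: untransfected CHO-K1 host cells lacking M1 receptor as counterscreen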
CHO-K1 Ca antag: M1 antagonist counterscreen hit in parental CHO-K1 cells; ATP-induced calcium, Fluo-8 fluorescence; inhibition, % at 3 µM; 360,000 tested, 0.6% active; AID 602250;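 active means inhibition above a per-plate cutoff, the plate's mean sample inhibition plus 3 SD, cut at about 24% in these data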;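 further: 0% = DMSO plus EC80 ATP and 100% = DMSO alone without ATP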
ANO1 activ: activators or potentiators of mouse TMEM16A chloride channel. 340,000 tested, 0.3% active. Q8BHY3. HEK293 TMEM16A/YFP-H148Q/I152L, iodide quench fluorescence; hits give low values. B-score at 10 µM. AID 623877;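 active means fluorescence-ratio B-score plate-corrected deviation score at least 3 library SD below zero, with starting fluorescence score within 5 deviations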;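 further: channel opened by trigger with iodide after compound preincubation; score built on the fluorescence ratio of max minus min over baseline; more negative score means more quench and so TMEM16A activation or potentiation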
NTR1 agonist: activates human neurotensin receptor 1; P30989; NTR1-U2OS beta-arrestin-GFP spot imaging, agonist mode; activation, % at 20 µM; 330,000 tested, 0.17% active;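 active means activation at or above 40% of the spot to cytoplasm intensity ratio, with at least 20 cells analyzed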;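 further: 0% = DMSO without peptide and 100% = 100 nM NTR1 peptide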
Target sequence (P30989 whole entry, looked up): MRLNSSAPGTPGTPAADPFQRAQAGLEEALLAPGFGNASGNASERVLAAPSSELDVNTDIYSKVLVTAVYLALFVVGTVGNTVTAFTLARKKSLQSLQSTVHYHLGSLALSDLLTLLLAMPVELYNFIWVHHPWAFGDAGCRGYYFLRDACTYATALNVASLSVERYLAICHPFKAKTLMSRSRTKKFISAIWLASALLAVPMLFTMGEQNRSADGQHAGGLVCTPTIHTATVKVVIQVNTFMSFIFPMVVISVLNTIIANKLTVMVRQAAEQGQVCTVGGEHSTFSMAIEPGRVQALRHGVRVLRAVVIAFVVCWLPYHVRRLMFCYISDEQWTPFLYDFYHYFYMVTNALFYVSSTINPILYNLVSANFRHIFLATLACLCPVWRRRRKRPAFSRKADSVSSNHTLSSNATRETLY
ANO1 block: inhibitors of mouse TMEM16A calcium-activated chloride channel. Q8BHY3. normalized B-score (activity score, 25-100; higher = stronger inhibition) at 10 µM. HEK293 TMEM16A/YFP iodide influx fluorescence, ionomycin. 310,000 tested, 1.2% active;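 active means ratio plate-corrected score three or more library SD toward inhibition, starting fluorescence score within five deviations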;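 further: score derived from kinetic fluorescence span divided by baseline fluorescence per well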
M1 PAM parental: counter-screen for M1 PAMs: effect in parental CHO-K1 cells | ATP EC20, Fluo-8 calcium fluorescence; 0% at ATP EC20, 100% at ATP max | activation, % at 3 µM | 360,000 tested, 0.02% active | AID 602247;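 active means activation above the run cutoff, the mean activation of all test compounds plus 3 SD, cut at about 40% in these data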;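 further: peak over basal fluorescence ratio in a 140 s read after ATP addition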
Starred values were filed as active, the others as inactive; i = inactive; nt = no result given.

SMILES | M1 ag parental | CHO-K1 Ca antag | ANO1 activ | NTR1 agonist | ANO1 block | M1 PAM parental
O=S(=O)(Nc1ncnc2sc3c(c12)CCC3)c1ccc(Cl)s1 | 2 | 3 | i | -1 | 25* | -3
CCOc1cccc(C(=O)Nc2ccc3oc(Cc4ccc(Cl)cc4)nc3c2)c1 | 3 | 5 | i | 1 | 100* | 11
COc1ccccc1-c1cc2nc(-c3ccccc3)cc(N3CCN(C(=O)c4ccco4)CC3)n2n1 | 0 | 6 | nt | nt | nt | -1
CCc1ccccc1OC[C@@H](O)CN[C@H]1CCCc2ccccc21 | 3 | 25* | i | 8 | i | -9
O=C(NC1CCCC1)c1sc(=S)n2c1[nH]c(=O)c1ccccc12 | 1 | 2 | i | 8 | i | 1
O=C(NCCc1ccccc1)c1ccc(Cl)c(S(=O)(=O)N2CCCC2)c1 | 13 | -3 | i | 1 | i | -6
NS(=O)(=O)c1ccc(NC(=S)Nc2ccc(OCc3ccccc3)cc2)cc1 | 0 | 4 | i | 1 | i | 5
CCOC(=O)c1c(NC(=O)CSc2nnnn2-c2ccc(OC)cc2)sc(C)c1C | 0 | -30 | i | 6 | 25* | -6
COc1ccccc1Cc1c(-c2ccccc2)nc2ccc(Br)cn12 | 1 | 3 | nt | nt | nt | 19
COc1ccc(S(=O)(=O)c2nnn(-c3cccc(Cl)c3)c2N)cc1 | 2 | 25* | i | 1 | i | -16
COc1ccccc1C(=O)NNC1=C(C(=O)C(F)(F)F)CCC1 | 0 | -6 | i | 3 | i | -11
CN(C)C(=O)/C(=C\c1ccc(-c2cccc([N+](=O)[O-])c2)o1)NC(=O)c1ccccc1 | 2 | -14 | i | 3 | i | 10
O=c1cc(N2CCc3ccccc3C2)[nH]c(=O)n1-c1ccccc1Cl | 1 | -11 | i | 0 | i | 28
N#C/C(=C\c1ccc(N2CCOCC2)o1)C(=O)NCCc1ccccc1 | 23* | 15 | i | -2 | i | -7
Brc1ccc(-c2nnc(Cc3ccccc3)o2)cc1 | 1 | -6 | i | 0 | i | 16
Cc1ccc(O)c(CNc2cnc3ccccc3c2)c1 | 5 | 3 | i | 2 | 25* | 9
COc1ccc(C(=O)NNC(=S)NC(=O)c2ccc(F)cc2)cc1Br | 66* | 17 | i | 1 | i | -35
O=S1(=O)CCN(Cc2cccnc2)CC1 | 0 | 5 | nt | nt | nt | -10
CCCc1nnc(NC(=O)Cn2c(=O)oc3cc(Br)ccc32)s1 | 17* | -11 | i | 6 | i | 22
Cn1nc(C(C)(C)C)cc1C(=O)NCc1cc(F)cc2c1OCOC2 | 15* | 31* | i | 1 | i | -14
Cc1ccc2nc(NC(=O)c3ccc(N4C(=O)CCC4=O)cc3)sc2c1 | 0 | -1 | i | 0 | i | 2
CN1CCN(C2Cc3ccccc3Sc3ccc(Cl)cc32)CC1 (stereo unspecified) | 7 | 20 | i | 1 | i | -4
O=c1c(/C=N/OCc2ccc(Cl)cc2Cl)c[nH]n1-c1cccc(Cl)n1 | 1 | 18 | i | 0 | 25* | -15
CN(CC(=O)Nc1ccc(Cl)c(Cl)c1)C(=O)/C=C/c1ccc(F)cc1 | -1 | 26* | i | -1 | i | -9
CCCc1cc(-c2nc(N)ncc2-c2ccc3c(c2)OCCCO3)c(O)cc1OC | 0 | -8 | i | 49* | i | 14
SMILES | M1 ag parental | CHO-K1 Ca antag | ANO1 activ | NTR1 agonist | ANO1 block | M1 PAM parental
Cc1ccc(S(=O)(=O)N2CCCCC2)cc1NC(=O)CSc1nnc(C2CC2)n1C | 0 | -10 | i | -1 | nt | -9
O=C(Nc1ccccc1)Nc1ccccc1Br | 0 | -8 | i | 0 | i | 1
COC(=O)/C(=C\C=C\c1ccccc1)NC(=O)c1ccccc1 | 3 | 29* | i | 0 | i | -9
COc1ccc(C2CC(c3cccs3)=NN2C(=O)CSc2nncn2C)cc1OC (stereo unspecified) | 0 | -13 | i | 2 | i | 1
C[C@@H]1CN([C@H](C)CO)C(=O)CCCn2cc(nn2)CO[C@H]1CN(C)S(=O)(=O)c1ccc(C#N)cc1 | 0 | -6 | nt | nt | nt | 10
CC1CN(C(=O)COC(=O)c2ccc(Cl)c(S(=O)(=O)N3CCCCC3)c2)CC(C)O1 (stereo unspecified) | 20* | 7 | i | 0 | i | 13
O=C(Nc1ccc(Cl)c(Cl)c1)Oc1ccc(NC(=O)c2ccco2)cc1 | 4 | 34* | i | 2 | i | -6
NC(=NCCc1c[nH]c2ccccc12)NC(=O)c1ccc(Cl)cc1 | 1 | -2 | i | 5 | 100* | 11
CC(=O)N1c2c(cc(Br)cc2S(=O)(=O)N2CCN(c3ccccc3F)CC2)CC1C (stereo unspecified) | 2 | 1 | i | 1 | 25* | 0
Cc1ccc(CNC(=O)c2ccc(Cl)cc2[N+](=O)[O-])cc1 | 0 | 26* | i | 0 | i | -8
CCc1ccc(OCC(=O)Nc2ccc(-c3cc4ccccc4oc3=O)c(OC)c2)cc1 | 8 | 26* | i | 2 | i | 1
O=C1CCCc2c1oc1c2CCCC1 | 0 | -8 | i | nt | nt | 14
CCN(C(=O)COC(=O)C1CCN(S(=O)(=O)c2ccc(C)c(C)c2)CC1)C1CCCCC1 | 1 | -15 | i | 4 | nt | 7
O=C(c1cnc(Cc2c[nH]c3ccccc23)c(I)c1)N1CCOCC1 | 2 | 3 | nt | nt | nt | -3
Cc1cc(Cl)ccc1C(O)c1ncc(-c2ccc(Cl)cc2)[nH]1 (stereo unspecified) | 1 | 3 | nt | nt | nt | 2
CN(C)CCN1CCN(C2CN(Cc3cn(Cc4ccccc4)nn3)S(=O)(=O)C2)CC1 (stereo unspecified) | 0 | -25 | nt | nt | nt | -1
COC(=O)C1=C(N)Oc2cc(C)n(Cc3cccnc3)c(=O)c2C1c1ccccc1OC (stereo unspecified) | 0 | 26* | i | 1 | i | -7
COc1ccc(NC(=O)CSCC(=O)N2c3ccccc3CCc3ccccc32)cc1 | 19* | 4 | i | 0 | i | 17
Cc1ccc2nc(N3CCN(S(=O)(=O)c4ccc5c(c4)OCCO5)CC3)c(C#N)cc2c1 | 2 | -5 | i | 4 | i | 4
